A short description of assay [1]: Stat Signaling Pathway (AID 446; active = well fitted curve in either direction with a large enough effect, not every such curve was filed as active;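 note: ME-180 cervical cancer cells given 40 pM IL-6 alongside compound; SIE-controlled beta-lactamase reporter measured as 460/530 nm FRET emission ratio; % is set by controls: 0 for no effect and ±100 for the full control effect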). The procedure, abridged:
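Reporter line: ME-180 cervical carcinoma, SIE-beta-lactamase. Treatment: compound with 40 pM IL-6, 5 hrs, 37 C, in low-serum OPTI-MEM with 10 mM HEPES pH 7.3. Detection: 460/530 nm fluorescence.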

The target in assay [2] is Glucocorticoid receptor (Homo sapiens) (UniProt P04150). Put plainly: GR-GFP Redistribution (AID 450;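 active = compounds whose dose series gives a full or clear partial fitted curve of increased nuclear translocation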; note: potency is the fitted concentration of half-maximal effect). Conditions: U2OS GR-GFP nuclear translocation, laser cytometry, 2 h.
Assay [3] shares this target. Put plainly: GR-EFC Redistribution (AID 451; calls by dose curve; note: potency is the fitted concentration of half-maximal effect). Particulars: CHO-K1 GR-EFC translocation, beta-gal luminescence, 2 h. The procedure, abridged:
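CHO-K1 cells stably expressing nuclear-localized β-gal enzyme acceptor and GR fused C-terminally to the enzyme donor fragment; ligand-driven nuclear translocation restores β-gal by complementation. Compounds titrated up to 46 uM final, 2 h at 37 °C; luminescence read.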

Assay [4] deals with Mitogen-activated protein kinase 10 (Mus musculus) (UniProt Q61831). Put plainly: JNK3 AlphaScreen Assay (AID 530; active = well fitted curve in either direction with a large enough effect, not every such curve was filed as active;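 note: kinase came from lysate of stimulated human HepG2 cells; signal reports phosphorylation of biotinylated GST-cJun 1-79 at Ser73 with 10 µM ATP; % is set by controls: 0 for no effect and ±100 for the full control effect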). The procedure, abridged:
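JNK3 came from HepG2 lysates pre-activated with IL-1beta and TNF-alpha and phosphorylated biotinylated GST-cJun (1-79) at 10 uM ATP, pH 7.6, room temperature. Compounds were titrated. AlphaScreen signal used anti-phospho-cJun (Ser73) antibody.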
On the technique in general: Alpha assays give light when donor and acceptor beads are brought close together.

For assay [5], the target named is 3',5'-cyclic-AMP phosphodiesterase 4B (Homo sapiens) (UniProt Q07343). Put plainly: qHTS Assay for Inhibitors of PDE-IV (AID 607; active = well fitted activation curve with a large enough effect in the main read-out, with a control signal flat, not every such curve was filed as active; note: % of control where 0% means no effect). The procedure, abridged: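 Cell-based read-out of cAMP via a modified cyclic nucleotide-gated channel and membrane potential dye (535/590 nm) in HEK293 cells expressing PDE4 endogenously. Compounds tested up to 22.9 uM final; 100 uM RO 20-1724 reference.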
(In general: Quantitative high-throughput screening tests each substance at several concentrations.)

A short description of assay [6]: Confirmation and Secondary Assay for Modulators of Hemoglobin Beta Chain Splicing at IVS2 705 locus (AID 930).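 Note: HeLa cells stably expressing the EGFP-705 splicing reporter; GFP fluorescence per well restored by corrected splicing of the IVS2-705 intron in EGFP; % of control where 0% means no effect.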 The gist of the method: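 Fluorescence gain (488 nm laser, 500-520 nm PMT) reflects restored correct splicing of a mutant IVS2-705 intron inside EGFP in stably transfected HeLa cells after 2-day compound treatment.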
Assay [7] can be described thus: qHTS Assay for Lipid Storage Modulators (AID 1519; calls by dose curve; for activity change, negative = inhibition: % is set by controls: 0 for no effect and ±100 for the full control effect). Particulars: Drosophila S3 cells, BODIPY lipid droplet/cell ratio, laser cytometry, cells loaded with oleic acid. The gist of the method:
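Cells seeded at 5,000 per well were treated with compounds over a concentration series and loaded with oleic acid (400 uM, as added). Lipid droplet fluorescence (488 nm excitation, 500-530 nm channel) was read by laser-scanning cytometry and normalized to 20 uM Triacsin C.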

In assay [8] the target is Ubiquitin carboxyl-terminal hydrolase 1 (Homo sapiens) (UniProt O94782). Kind of assay: Inhibitors of USP1/UAF1: Pilot qHTS (AID 504865).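 Note: rhodamine fluorescence freed from ubiquitin-rhodamine substrate followed over time; top concentration of the series differs between compounds; % is set by controls: 0 for no effect and ±100 for the full control effect; nearly all actives have a fitted effect of over 35% in size.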 The procedure, abridged:
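Enzyme-free wells gave the negative control, while test wells held 1nM USP1/UAF1 preincubated with compound for 15 min at room temperature. Ub-Rho at 150nM final started the reaction, and fluorescence at 480/540 nm was recorded kinetically.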

In assay [9] the target is DNA dC->dU-editing enzyme APOBEC-3G (Homo sapiens) (UniProt Q9HC16). Put plainly: qHTS for inhibitors of Vif-A3G interactions: Validation (AID 588379). Note: 0% is about no effect. The procedure, abridged: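 HeLa cells stably expressing Vif and A3G-eYFP, 700 cells/well, incubated overnight at 37 deg C, then exposed to compound overnight at 37 deg C. Inhibition of Vif-mediated degradation read as increased yellow fluorescence (Ex 488/Em 500-530) by laser-scanning cytometry.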

Assay [10] has as its system Zika virus NS2B-NS3 protease. Kind of assay: Primary screen GU AMC qHTS for Zika virus inhibitors (AID 1347154). Note: potency is the fitted concentration of half-maximal effect; nearly all actives have a fitted effect of over 70% in size. The procedure, abridged: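 Unlinked Zika NS2B hydrophilic domain/NS3 protease domain noncovalent complex (25 nM final) in 10 mM Tris-HCl pH 8.0, 0.01% Tween 20, with AMC peptide substrate. Fluorescence (ex 340, em 450 nm) change over 15 min, room temperature; percent inhibition fitted to 4-parameter Hill equation.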

Assay [11] has as its system Zika virus NS2B-NS3 protease (linked construct). Kind of assay: Primary screen NINDS Rhodamine qHTS for Zika virus inhibitors (AID 1347160). Note: % is set by controls: 0 for no effect and ±100 for the full control effect; nearly all actives have a fitted effect of over 55% in size. The gist of the method:
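In 10 mM Tris-HCl pH 8.0 containing 0.01% Tween 20, linked NS2B-NS3 protease (25 nM final) is exposed to test compounds for 15 min. Cleavage of 1.5 microM Rhodamine110 substrate is tracked by fluorescence over 15 min.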

Assay [12] can be described thus: HPAF-II Cancer Cell Toxicity qHTS against the NCATS CANVASS Library (AID 1347346). Note: potency is the fitted concentration of half-maximal effect; nearly all actives have a fitted effect of over 55% in size. The gist of the method:
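Cytotoxicity in HPAF-II pancreatic cancer cells: 72 h treatment across 11 concentrations, ATP-based CellTiter-Glo luminescence endpoint.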

Assay [13] can be described thus: SW1088 Cancer Cell Toxicity qHTS against the NCATS CANVASS Library (AID 1347350). Note: nearly all actives have a fitted effect of over 75% in size. The gist of the method: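 Bortezomib titration and single-dose wells served as plate controls. Test compounds, 11 points, acted on 1000 cells/well for 72 h at 37 degrees C; CellTiter-Glo luminescence quantified remaining viable cells.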
A short description of assay [14]: A2780 Cisplatin Sensitive Ovarian Cancer Cell Toxicity qHTS against the NCATS CANVASS Library (AID 1347353). Note: potency is the fitted concentration of half-maximal effect; nearly all actives have a fitted effect of over 60% in size. The procedure, abridged:
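Seventy-two-hour exposure of cisplatin-sensitive A2780 ovarian cells to an 11-concentration qHTS series; cytotoxicity is inferred from loss of ATPLite luminescence. Bortezomib titration served as positive control.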

Assay [15] in a line: HPAF-II 24hr Apoptosis Induction qHTS against the NCATS CANVASS Library (AID 1347356). Note: 0% is about no effect. The gist of the method: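 Apoptosis induction in HPAF-II pancreatic cancer cells is measured as caspase-3/7 luminescence after a 24-hour exposure to compounds.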
Assay [16] can be described thus: HEK293 18hr Apoptosis Induction qHTS against the NCATS CANVASS Library (AID 1347357). Note: 0% is about no effect. The procedure, abridged:
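Natural products applied to HEK293 for 18 hr; Caspase-Glo 3/7 readout.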

Assay [17] in a line: HPAF-II 12hr Apoptosis Induction qHTS against the NCATS CANVASS Library (AID 1347358). Note: 0% is about no effect. The procedure, abridged: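 Apoptosis in HPAF-II pancreatic cancer cells is scored as caspase 3/7 luminescence following a 12-hour exposure to an 11-point compound series.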
The nature of assay [18]: HEK293 24hr Apoptosis Induction qHTS against the NCATS CANVASS Library (AID 1347359). Note: 0% is about no effect. The gist of the method:
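HEK293 cells (500/well, DMEM + 10% FBS) were exposed to compounds in an 11-point series for 24 hours at 37 degrees C, then caspase-3/7 activity was read by Caspase-Glo DEVD luciferase luminescence after 15 min.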

Assay [19] can be described thus: HPAF-II 18hr Apoptosis Induction qHTS against the NCATS CANVASS Library (AID 1347360). Note: 0% is about no effect. The gist of the method:
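Luminescent DEVD-substrate signal, proportional to caspase activity, is measured in HPAF-II cells after 18-hour treatment across a concentration series; doxorubicin serves as control.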

Assay [20] can be described thus: HEK293 12hr Apoptosis Induction qHTS against the NCATS CANVASS Library (AID 1347361). Note: 0% is about no effect. The gist of the method:
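Luminescent caspase-3/7 signal, proportional to enzyme activity, was recorded from HEK293 cultures in DMEM + 10% FBS treated for 12 hours with titrated natural products (11 points). Doxorubicin (0.1nM - 4uM) served as control.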

The target in assay [21] is Luciferin 4-monooxygenase (Photinus pyralis) (UniProt P08659). Put plainly: Firefly luciferase counterscreen qHTS: Assay Interference Panel against the NCATS CANVASS Library (AID 1347363). Note: 0% is about no effect. The gist of the method: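 Purified P. pyralis luciferase was added to compounds (11-point series) preincubated 15 min at room temperature with substrate containing 0.013 mM D-luciferin and 0.013 mM ATP; luminescence was read after 5 min.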
For orientation: The purpose of a counterscreen is to sort out artefacts and off-target activity.

Where “and” joins values, the source holds several entries; their conditions need not be identical. Equal values may be shown once. Inconclusive results are not listed. Calls of active or inactive are those of the source. Unless noted, calls come from the whole dose curve; as a rule, active = well fitted curve in the direction sought with a large enough effect; inconclusive = small, poorly fitted or top-dose-only effect, or another doubt; inactive = no such curve, though single readings can be large; an effect the other way counts as inactive or inconclusive.

Glucocorticoid receptor (Homo sapiens), sequence (P04150 whole entry, looked up): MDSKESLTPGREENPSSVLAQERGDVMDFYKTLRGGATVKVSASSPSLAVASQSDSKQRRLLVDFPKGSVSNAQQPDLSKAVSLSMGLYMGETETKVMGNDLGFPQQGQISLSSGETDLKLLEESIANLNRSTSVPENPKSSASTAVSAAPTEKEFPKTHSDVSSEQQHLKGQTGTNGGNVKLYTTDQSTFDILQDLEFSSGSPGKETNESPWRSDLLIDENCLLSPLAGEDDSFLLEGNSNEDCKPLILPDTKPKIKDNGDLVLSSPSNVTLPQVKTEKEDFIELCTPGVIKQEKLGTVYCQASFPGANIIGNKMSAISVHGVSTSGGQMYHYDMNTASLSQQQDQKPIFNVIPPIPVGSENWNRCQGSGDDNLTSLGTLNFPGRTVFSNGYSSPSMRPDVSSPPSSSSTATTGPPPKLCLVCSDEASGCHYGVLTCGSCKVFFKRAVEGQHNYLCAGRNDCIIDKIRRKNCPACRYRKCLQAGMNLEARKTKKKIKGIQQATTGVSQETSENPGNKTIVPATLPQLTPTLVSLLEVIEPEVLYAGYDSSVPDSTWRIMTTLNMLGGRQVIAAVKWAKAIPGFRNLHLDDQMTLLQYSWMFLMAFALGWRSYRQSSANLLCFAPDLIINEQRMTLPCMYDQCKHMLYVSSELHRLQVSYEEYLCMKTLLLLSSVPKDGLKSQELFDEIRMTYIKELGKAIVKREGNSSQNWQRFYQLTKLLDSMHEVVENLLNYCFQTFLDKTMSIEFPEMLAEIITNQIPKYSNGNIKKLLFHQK
Ubiquitin carboxyl-terminal hydrolase 1 (Homo sapiens), sequence (O94782 whole entry, looked up): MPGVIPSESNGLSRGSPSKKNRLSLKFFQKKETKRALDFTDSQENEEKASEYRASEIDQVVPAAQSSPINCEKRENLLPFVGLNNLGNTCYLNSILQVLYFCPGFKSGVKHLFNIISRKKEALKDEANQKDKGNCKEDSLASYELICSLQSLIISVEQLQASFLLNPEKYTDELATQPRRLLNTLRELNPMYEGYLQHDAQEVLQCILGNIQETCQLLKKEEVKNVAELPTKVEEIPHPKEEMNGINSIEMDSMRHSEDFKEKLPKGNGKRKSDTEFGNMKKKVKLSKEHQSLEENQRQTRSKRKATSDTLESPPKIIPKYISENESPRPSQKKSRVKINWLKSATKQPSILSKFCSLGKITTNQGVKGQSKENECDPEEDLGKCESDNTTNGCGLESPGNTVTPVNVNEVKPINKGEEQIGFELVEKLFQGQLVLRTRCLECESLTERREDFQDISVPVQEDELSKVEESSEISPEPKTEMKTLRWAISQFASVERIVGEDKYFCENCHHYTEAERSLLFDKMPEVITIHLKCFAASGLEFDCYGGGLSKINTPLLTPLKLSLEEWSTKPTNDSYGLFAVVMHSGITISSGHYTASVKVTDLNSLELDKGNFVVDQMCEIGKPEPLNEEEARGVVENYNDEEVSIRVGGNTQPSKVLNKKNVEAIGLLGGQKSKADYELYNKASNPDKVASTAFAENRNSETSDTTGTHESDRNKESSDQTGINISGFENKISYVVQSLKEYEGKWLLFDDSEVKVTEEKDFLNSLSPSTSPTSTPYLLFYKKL
3',5'-cyclic-AMP phosphodiesterase 4B (Homo sapiens), sequence (Q07343 whole entry, looked up): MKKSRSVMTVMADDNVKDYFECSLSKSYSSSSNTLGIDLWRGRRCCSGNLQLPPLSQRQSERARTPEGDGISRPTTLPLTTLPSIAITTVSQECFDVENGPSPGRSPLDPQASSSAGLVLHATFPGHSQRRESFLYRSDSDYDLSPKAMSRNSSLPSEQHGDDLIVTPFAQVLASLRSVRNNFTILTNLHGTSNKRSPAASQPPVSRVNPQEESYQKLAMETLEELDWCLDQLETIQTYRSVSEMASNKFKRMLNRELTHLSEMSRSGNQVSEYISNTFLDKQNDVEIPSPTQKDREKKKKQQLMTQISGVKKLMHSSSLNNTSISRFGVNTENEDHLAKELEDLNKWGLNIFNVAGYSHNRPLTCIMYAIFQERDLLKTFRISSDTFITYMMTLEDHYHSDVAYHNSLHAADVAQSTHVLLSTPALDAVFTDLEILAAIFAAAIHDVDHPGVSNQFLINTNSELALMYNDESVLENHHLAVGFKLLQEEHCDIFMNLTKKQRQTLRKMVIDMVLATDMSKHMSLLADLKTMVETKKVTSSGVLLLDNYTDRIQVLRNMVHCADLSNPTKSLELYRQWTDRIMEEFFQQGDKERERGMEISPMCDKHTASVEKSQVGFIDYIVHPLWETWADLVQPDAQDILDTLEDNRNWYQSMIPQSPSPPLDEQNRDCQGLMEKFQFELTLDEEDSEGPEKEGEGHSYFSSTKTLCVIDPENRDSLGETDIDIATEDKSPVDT
Luciferin 4-monooxygenase (Photinus pyralis), sequence (P08659 whole entry, looked up): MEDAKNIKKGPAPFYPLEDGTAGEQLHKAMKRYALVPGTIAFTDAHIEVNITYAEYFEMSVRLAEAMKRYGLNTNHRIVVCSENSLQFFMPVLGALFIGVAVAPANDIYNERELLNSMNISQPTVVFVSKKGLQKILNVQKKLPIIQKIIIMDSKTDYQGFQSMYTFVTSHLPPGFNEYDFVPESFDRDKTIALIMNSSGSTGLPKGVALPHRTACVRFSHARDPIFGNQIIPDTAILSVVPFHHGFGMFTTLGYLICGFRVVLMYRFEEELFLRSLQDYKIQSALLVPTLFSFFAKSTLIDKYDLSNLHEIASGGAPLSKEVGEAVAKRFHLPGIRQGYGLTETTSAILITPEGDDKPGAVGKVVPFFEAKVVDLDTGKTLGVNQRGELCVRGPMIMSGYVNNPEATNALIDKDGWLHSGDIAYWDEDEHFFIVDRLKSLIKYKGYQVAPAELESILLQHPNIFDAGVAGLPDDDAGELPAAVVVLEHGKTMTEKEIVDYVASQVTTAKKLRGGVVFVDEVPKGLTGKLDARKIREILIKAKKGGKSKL
DNA dC->dU-editing enzyme APOBEC-3G (Homo sapiens), sequence (Q9HC16 whole entry, looked up): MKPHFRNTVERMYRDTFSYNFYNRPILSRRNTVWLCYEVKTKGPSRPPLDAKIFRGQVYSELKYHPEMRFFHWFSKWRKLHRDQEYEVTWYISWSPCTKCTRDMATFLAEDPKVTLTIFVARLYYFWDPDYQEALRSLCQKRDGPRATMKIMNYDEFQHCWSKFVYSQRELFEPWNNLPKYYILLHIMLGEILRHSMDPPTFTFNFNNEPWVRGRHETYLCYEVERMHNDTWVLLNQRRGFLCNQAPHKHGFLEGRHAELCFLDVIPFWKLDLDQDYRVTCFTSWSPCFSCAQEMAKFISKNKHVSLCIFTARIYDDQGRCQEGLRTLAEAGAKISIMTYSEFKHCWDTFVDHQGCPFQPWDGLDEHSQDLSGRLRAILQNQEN

`COc1ccc2c(c1)[nH]c1c(C)nccc12`: the compound was classed as inactive in assay [1], in [4], in assay [6], in assay [15], in assay [17] and in assay [19]. The outcome in assay [21] was inactive. In addition, the Potency was > 20.6 µM (inactive) in assay [2]; > 20.6 µM (inactive) in assay [3]; 3.36 µM (active) in [10]; 27.3 µM (active) in assay [12]; 19.1 µM (active) in assay [14]. Also, the Potency entry in assay [5], in assay [8], in assay [9], in assay [11], in assay [13] and in assay [16] was “inactive” each time. In addition, the Potency entry in [18] and in assay [20] was “inactive” in each case. Also, the activity change, negative = inhibition in assay [7] (at 25.7 µM (top of the series)) is -4.61% (inactive); in [7] (at 57.5 µM (top of the series)), 2.5% (inactive). In addition, the max response is -2.86% and 7% in assay [7] (measured here: cell count channel max response); -9.39% and 13.6% in assay [7] (measured here: lipid channel max response).

Source of the values: PubChem BioAssay (NCATS).
